HT1080 IDH1KD tx: kills HT-1080 cells with IDH1 knockdown; Potency, µM (doses to about 46.1 µM), most hits filed as cytotoxic; HT-1080 IDH1 knockdown viability, ATP luminescence, 48 h; AID 686971; 360,000 compounds, 2% hits
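Cytotoxicity counter-line: IDH1KD HT-1080, 48 h, CellTiter-Glo. Curves classed by r2, magnitude and activity.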
HT1080NT lethal: kills 2HG-producing HT-1080-NT fibrosarcoma cells. HT-1080-NT fibrosarcoma viability, CellTiter-Glo ATP luminescence, 48 h. Potency, µM (doses to about 46.1 µM), usual class: cytotoxic. 360,000 compounds, 1.6% hits;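 note: NT is the 2HG producing partner of a matched IDH1 knockdown line; nearly all actives have a fitted effect of over 55% in size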
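Read-out is CellTiter-Glo luminescence after 10 minutes at room temperature, following 48 hours' compound treatment of HT-1080-NT cells (750 cells/well, RPMI, 5% FBS, 37 degrees C).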
IL1B secr inh: inhibitors of inflammasome signaling (IL-1 beta secretion); THP-1 LPS/ATP IL-1B secretion, AlphaLISA, 16 h; stronger effect = lower value; AID 743279; 360,000 compounds, 4.7% hits; activity change, % at 57.5 µM; in the data active = activity change below about -50%; inconclusive = mostly about -30% to -49%
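THP-1 cells pretreated 1 hr with compounds (up to 57.5 uM final), then stimulated with LPS (250 ng/mL final) plus ATP (1.25 mM final); secreted IL-1B measured by AlphaLISA after 16 hr, decreased signal indicating inhibition.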
DT40 TDP1 no CPT: qHTS for Inhibitors of human tyrosyl-DNA phosphodiesterase 1 (TDP1): qHTS in cells in absence of CPT; DT40 Tdp1-/- hTDP1 cells, no CPT, ATP luminescence, 48 h; Potency, µM (titrated, usually from 46.2 µM), actives largely listed as inhibitors; 420,000 compounds, 15% hits; AID 686978, 2013; note: nearly all actives have a fitted effect of over 55% in size
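Growth of hTDP1-complemented DT40 Tdp1-knockout cells is measured by ATP luminescence after at least 48 hr compound exposure at 37 °C, with DMSO substituting for the 20 nM CPT used in the parallel screen.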
12-LOX inh: inhibitors of human 12S-lipoxygenase ALOX12 | AID 1671190 | Potency, µM (series often up to 108 µM), usual class: inhibitors | purified 12hLO, xylenol orange hydroperoxide absorbance | P18054 | 580,000 compounds, 1.1% hits
Target sequence (P18054 whole entry, looked up): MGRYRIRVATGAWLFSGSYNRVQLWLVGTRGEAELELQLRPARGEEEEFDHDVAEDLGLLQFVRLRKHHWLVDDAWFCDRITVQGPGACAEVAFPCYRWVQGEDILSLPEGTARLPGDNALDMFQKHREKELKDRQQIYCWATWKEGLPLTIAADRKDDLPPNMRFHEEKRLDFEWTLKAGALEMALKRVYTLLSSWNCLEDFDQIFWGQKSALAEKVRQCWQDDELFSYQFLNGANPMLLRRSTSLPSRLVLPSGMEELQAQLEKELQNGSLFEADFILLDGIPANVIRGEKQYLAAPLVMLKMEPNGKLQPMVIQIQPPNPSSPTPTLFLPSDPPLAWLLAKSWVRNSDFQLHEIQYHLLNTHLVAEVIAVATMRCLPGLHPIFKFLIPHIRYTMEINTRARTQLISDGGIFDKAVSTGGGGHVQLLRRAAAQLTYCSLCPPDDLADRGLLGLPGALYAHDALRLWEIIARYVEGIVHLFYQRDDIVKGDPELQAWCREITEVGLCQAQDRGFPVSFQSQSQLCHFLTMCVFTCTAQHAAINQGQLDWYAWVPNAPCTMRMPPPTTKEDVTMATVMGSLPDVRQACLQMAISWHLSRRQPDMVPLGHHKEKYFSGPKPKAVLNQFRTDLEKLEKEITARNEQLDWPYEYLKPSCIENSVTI
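Purified human 12hLO (150 nM final) in 25 mM Hepes, 0.01% Triton X-100, pH 7.0 was preincubated 15 min at room temperature with compound. Then 40 uM arachidonic acid was added, 30 min. Hydroperoxide was read by Fe-XO absorbance ratio 573/405 nm.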
DT40 TDP1 CPT: DT40-hTDP1 cell growth loss with CPT | 420,000 compounds, 12% hits | chicken DT40 Tdp1-/-;hTDP1 cells + 20 nM CPT, ATP luminescence, 48 h | Potency, µM (doses to about 46.2 µM), most hits filed as inhibitors; note: nearly all actives have a fitted effect of over 55% in size
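Cell growth measured by CellTiter-Glo luminescence after a minimum 48 h, 37 C compound exposure with 20 nM CPT in Tdp1-knockout DT40 cells stably expressing hTDP1, seeded 400/well; qHTS titration format.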
Each line names hits and unclear results; the compound was inactive in the other large screens. The sample as a whole holds a higher share of hits than the screen did. Unless noted, calls come from the whole dose curve; as a rule, active = well fitted curve in the direction sought with a large enough effect; inconclusive = small, poorly fitted or top-dose-only effect, or another doubt; inactive = no such curve, though single readings can be large; an effect the other way counts as inactive or inconclusive.

Cc1cc(C)cc(N2C(=O)CS(=O)(=O)C23C(=O)N(Cc2ccc(F)cc2)c2ccc(C)cc23)c1 (configuration not stated)	DT40 TDP1 no CPT 21µM, 12-LOX inh inconclusive, DT40 TDP1 CPT 18µM (no result: HT1080 IDH1KD tx, HT1080NT lethal, IL1B secr inh)
CCc1ccc(NC(=S)N(Cc2ccc(Cl)cc2)Cc2ccc(C(=O)O)cc2)cc1	12-LOX inh 40µM
CC(Oc1ccc(Cl)cc1Cl)C(=O)Nc1ccc(O)cc1 (configuration not stated)	IL1B secr inh -66.5, DT40 TDP1 no CPT inconclusive
O=C(NCc1ccc(F)cc1)C1CCN(S(=O)(=O)c2ccc(N3CCCC3=O)cc2)CC1	DT40 TDP1 no CPT 16.4µM, DT40 TDP1 CPT inconclusive
COc1cc(Nc2nc3ccccc3nc2-n2nc(C)cc2C)cc(OC)c1	none (no result: HT1080 IDH1KD tx, HT1080NT lethal, IL1B secr inh, DT40 TDP1 no CPT, DT40 TDP1 CPT)
CCN1C(=O)/C(=C\c2ccc(-c3ccc([N+](=O)[O-])cc3OC)o2)SC1=Nc1cccc(C(=O)O)c1	12-LOX inh inconclusive
COC(=O)c1c(C(=O)OC)n(CCCN)c2ccc(C)cc12	HT1080 IDH1KD tx inconclusive, HT1080NT lethal inconclusive, IL1B secr inh inconclusive, DT40 TDP1 no CPT 13µM, DT40 TDP1 CPT 23µM
COC(=O)c1cn([C@H]2CO[C@H]3[C@@H]2OC[C@@H]3NC(=O)Nc2ccc(OC)cc2)nn1	none (no result: HT1080 IDH1KD tx, HT1080NT lethal, IL1B secr inh, DT40 TDP1 no CPT, DT40 TDP1 CPT)
O=C(Cc1ccc(F)cc1)Nc1ccc(-c2nnc3n2CCCC3)cc1	none (no result: HT1080 IDH1KD tx, HT1080NT lethal, IL1B secr inh, DT40 TDP1 no CPT, DT40 TDP1 CPT)
Cc1ccc(S(=O)(=O)c2nc(S(=O)(=O)c3ccccc3)sc2N2CCN(CCO)CC2)cc1	HT1080NT lethal inconclusive, IL1B secr inh -68, DT40 TDP1 no CPT inconclusive, DT40 TDP1 CPT inconclusive
CN(C)NC(=S)NC(=O)C12CC3CC(CC(C3)C1)C2	DT40 TDP1 no CPT 8.2µM, 12-LOX inh inconclusive, DT40 TDP1 CPT 4.1µM
CCOC(=O)c1ccc(-n2c(CCC(=O)O)ccc2-c2cccs2)cc1	HT1080 IDH1KD tx inconclusive, IL1B secr inh -70, DT40 TDP1 no CPT inconclusive
Cc1ccc(N(Cc2ccco2)C(=O)c2ccc(N3CCCCC3)c([N+](=O)[O-])c2)cc1	HT1080 IDH1KD tx inconclusive, DT40 TDP1 no CPT 5.8µM, DT40 TDP1 CPT 21µM
O=C(NC(=S)Nc1ccc(N2CCCCC2)cc1)c1ccc2c(c1)OCCO2	HT1080 IDH1KD tx inconclusive, DT40 TDP1 no CPT 16µM, 12-LOX inh inconclusive, DT40 TDP1 CPT inconclusive
COc1cccc(-c2nc(NCC3CCCO3)c3ccccc3n2)c1O (configuration not stated)	IL1B secr inh -84.0, DT40 TDP1 no CPT inconclusive, DT40 TDP1 CPT inconclusive
CCNC(=S)Nc1ccc2c(c1)c(=O)n(C)n2-c1cc(C)cc(C)c1	DT40 TDP1 no CPT inconclusive, 12-LOX inh inconclusive, DT40 TDP1 CPT inconclusive
Cc1nnc(N2CCN(c3ccc(Cl)cc3)CC2)c2c1nnn2Cc1ccc(F)cc1	DT40 TDP1 no CPT 2.6µM, DT40 TDP1 CPT inconclusive (no result: HT1080 IDH1KD tx, HT1080NT lethal, IL1B secr inh)
CC(C)N1CC2CCC(C1)N2Cc1cccc(-c2ccsc2)c1	none (no result: HT1080 IDH1KD tx, HT1080NT lethal, IL1B secr inh, DT40 TDP1 no CPT, DT40 TDP1 CPT)
CCOc1cc(N2CCOCC2)c(OCC)cc1NC(=O)COC(=O)c1ccc(OC)c([N+](=O)[O-])c1	DT40 TDP1 no CPT 23.1µM, DT40 TDP1 CPT 14.6µM
Cc1cc(=O)oc2cc(OCc3ccc(C(=O)OCC4CCCO4)cc3)ccc12 (configuration not stated)	none (no result: HT1080 IDH1KD tx, HT1080NT lethal, IL1B secr inh, DT40 TDP1 no CPT, DT40 TDP1 CPT)
Cc1cc(C)c(S(=O)(=O)N2CCN(C(=O)c3ccc(-n4cncn4)c([N+](=O)[O-])c3)CC2)c(C)c1	DT40 TDP1 no CPT 13µM, DT40 TDP1 CPT inconclusive
CCOc1cc(N2CCOCC2)c(OCC)cc1NC(=O)C(C)C	none

Screening results: PubChem BioAssay, National Center for Advancing Translational Sciences (NCATS)
